This note sets out measurements from PubChem BioAssay (Tox21).

Several values for one entry are separate records, joined by “and”; a condition that tells them apart may be missing. Identical values can stand only once. Records with an inconclusive call do not appear. A call without a number means that no potency is given here. Activity calls are given as the source filed them. Calls come from the whole dose curve; as a rule, active = well fitted cell-killing curve with a large enough effect in the repeat runs; inconclusive = weak or mixed curves, or effect the other way; inactive = no such curve, though single readings can be large or run the other way.
Potency is the fitted concentration of half-maximal effect.

A short description of this test: qHTS assay to identify small molecule antagonists of the glucocorticoid receptor (GR) signaling pathway - cell viability counter screen (AID 720693). Note: nearly all actives have a fitted effect of over 55% in size. The note with it: GR-bla HeLa viability, CellTiter-Glo luminescence, 18 h, with 5 nM dexamethasone present; series mostly up to 58.5 µM. The text has this:
National Center for Advancing Translational Sciences [NCATS]
NIH Chemical Genomics Center [NCGC]
U.S. Environmental Protection Agency [EPA]
National Institutes of Environmental Health Sciences [NIEHS]
National Toxicology Program [NTP]
U.S. Food and Drug Administration [FDA]
The Glucocorticoid receptor (GR) is one of the members of the nuclear receptor family of ligand-dependent transcription factors. GR plays a critical role in carbohydrate, protein and lipid metabolisms and programmed cell death. CellSensor GR-bla HeLa cell line (Invitrogen) contains a beta-lactamase reporter gene under the control of the glucocorticoid response element stably integrated into HeLa cells, a cervical cancer cell line that expresses glucocorticoid receptor. The activation of the reporter gene under culture conditions can be detected by fluorescence intensity. This cell line has been used to screen the Tox21 10K compound library and to identify the compounds that inhibit the GR signaling. The cytotoxicity of the Tox21 compound library against the GR-bla HeLa cell line was tested in parallel by measuring the cell viability using CellTiter-Glo assay in the same wells.
Tox21 Assay Protocol Summary:
The GR-bla HeLa cells were dispensed at 1500 cells/5 ul/well in 1536-well black wall/clear bottom plates using a Multidrop Combi (ThermoFisher Scientific, Waltham, MA) dispenser. After the assay plates were incubated at a 37 C/5% CO2 incubator for 4 hours, 23 nL of compounds dissolved in DMSO, positive controls or DMSO only was transferred to the assay plate by a pintool station (Kalypsys, San Diego, CA), followed by addition of 1 uL of dexamethasone (5 nM, final concentration in the well). The plates were incubated at 37 C for 18 hours. After 1 uL of LiveBLAzerTM B/G FRET substrate was added using a Flying Reagent Dispenser (Aurora Discovery, San Diego, CA), the plates were incubated at room temperature (RT) for 2 hours, and fluorescence intensity was measured by an Envision plate reader (PerkinElmer, Shelton, CT). After measurement of bla assay, 3 ul CellTiter-Glo (Promega, Madison, WI) was added to measure the cytotoxicity and the plates were then incubated at RT for 30 min. The luminescence was measured using a ViewLux (Perkin Elmer) plate reader.
On to `COc1ccc(OC)c([C@@H](O)[C@H](C)N)c1`, for which the Potency result is “inactive”.
Consider `C=C[C@H]1CN2CC[C@H]1C[C@H]2[C@H](OC(=O)OCC)c1ccnc2ccc(OC)cc12`, for which the Potency result was “inactive”.
The value for `Cc1nnc2n1-c1ccc(Cl)cc1C(c1ccccc1Cl)=NC2` was “inactive”; that for `c1ccc(C2(c3ccccc3)CC2C2=NCCN2)cc1` (stereo not given) was “inactive”.
The value for `OC(c1ccccc1)(c1ccccc1)C1CN2CCC1CC2` (stereo not given) was “inactive”; that for `CCN(CC)C(=O)N[C@H]1C[C@@H]2c3cccc4[nH]cc(c34)C[C@H]2N(C)C1` was “inactive”; that for `C=CCC1(C(C)CCC)C(=O)N=C(S)NC1=O` (stereo not given) was “inactive”.
As for `CC[N+](C)(CC)CCOC(=O)C(O)(c1ccccc1)c1ccccc1`, the Potency result was “inactive”.
Regarding `CC(C)[C@H]1C(=O)N2CCC[C@H]2[C@]2(O)O[C@](NC(=O)[C@@H]3C[C@@H]4c5cccc6[nH]cc(c56)C[C@H]4N(C)C3)(C(C)C)C(=O)N12`, the Potency entry was “inactive”.
The value for `CCCCCc1cc(O)c2c(c1)OC(C)(C)c1ccc(C)cc1-2` was 13.4 µM (active); that for `CCC1(c2ccccc2)C(=O)NC(=O)N(C(=O)c2ccccc2)C1=O` (stereo not given) was “inactive”; that for `NC(=O)CN1CC(O)CC1=O` (stereo not given) was “inactive”.
With `CN[C@@H](C)Cc1ccccc1`, the Potency entry was “inactive”.
In the case of `CCC1(CC)C(=O)NC(=O)N(C)C1=O`, the Potency result was “inactive”.
The value for `C[C@]12CC[C@H]3[C@@H](CCC4=C(O)C(=O)CC[C@@H]43)[C@@H]1CC[C@@H]2OC(=O)CCC1CCCC1` was “inactive”; that for `COc1ccc(OC)c(C[C@H](C)N)c1` was “inactive”.
The value for `Cc1ccccc1-n1c(CF)nc2ccc(N)cc2c1=O` was “inactive”; that for `CCc1cc(OC)c(C[C@@H](C)N)cc1OC` was “inactive”; that for `C[C@@H](N)C(=O)c1ccccc1` was “inactive”.
Regarding `CCCC(=O)OC(C(Cl)(Cl)Cl)P(=O)(OC)OC` (stereo not given), the Potency entry is “inactive”.
Consider `C1CN(P2(N3CC3)=NP(N3CC3)(N3CC3)=NP(N3CC3)(N3CC3)=N2)CCO1` (stereo not given), for which the Potency entry is “inactive”.
The value for `Oc1cc[c]([Hg][Cl])cc1` was 6.74 µM (active) and 19 µM (active); that for `CC(C)=CCN1CC[C@]2(C)c3cc(O)ccc3C[C@H]1[C@H]2C` was “inactive”; that for `c1ccc(C2(N3CCCC3)CCCCC2)cc1` was 26.8 µM (active).
Regarding `CC(N)Cc1ccc2c(c1)OCO2` (stereo not given), the Potency result is “inactive”.
In the case of `CCON=O`, the Potency result was “inactive”.
The value for `CCCCc1ccc(C(=O)O)nc1` was “inactive”; that for `CC(C)NC(C)Cc1ccc(I)cc1` (stereo not given) was “inactive”.
With `O=C1OC2(c3cc(Br)c(O)cc3Oc3c2cc(Br)c(O)[c]3[Hg])c2ccccc21` (stereo not given), the Potency result is “inactive”.
The value for `CCN(CC)CCO[C@H]1CC[C@@]2(C)C(=CC[C@@H]3[C@@H]2CC[C@]2(C)C(=O)CC[C@@H]32)C1` was “inactive”; that for `COC([CH2][Hg])CNC(=O)c1ccccc1OCC(=O)O` (stereo not given) was “inactive”; that for `c1ccccc1` was “inactive”.
Regarding `c1ccc2c(c1)Sc1ccccc1N2CC1CN2CCC1CC2` (stereo not given), the Potency result was “inactive”.
The value for `Oc1ccc2c3c1O[C@H]1[C@@H](O)CC[C@@]4(O)[C@@H](C2)N(CC2CCC2)CC[C@]314` was “inactive”.
With `O=c1ccc2cc(O[C@@H]3O[C@H](CO)[C@@H](O)[C@H](O)[C@H]3O)c(O)cc2o1`, the Potency entry is “inactive”.
The value for `O=C(O)/C=C\C(=O)O` was “inactive”; that for `CN1[C@H]2CC[C@@H]1[C@@H](C(=O)O)[C@@H](OC(=O)c1ccccc1)C2` was “inactive”.
`O=c1c2ccccc2[se]n1-c1ccccc1`: the Potency result is “inactive”.
Take `O=C(CS(=O)C(c1ccccc1)c1ccccc1)NO` (stereo not given): the Potency entry was “inactive”.
For the compound `COC(=O)[C@@H]1[C@H]2CC[C@@H](C[C@H]1OC(=O)c1ccccc1)N2C`, the Potency entry was “inactive”.
